Counter-ions that a name gives are not always drawn.
System: Saccharomyces cerevisiae
Assay: fraction of cells in G1 phase (DNA content, flow cytometry); higher = more cells with unreplicated DNA (G1 delay)
Settings: temperature: 30 C; YPD; JTY2953 pdr5 snq2 (sensitized); drug added to: cultures diluted from stationary phase; 6-7 h
Procedure, shortened: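 Overnight cultures of sensitized JTY2953 were diluted 1∶200 into drug at a final 20 µg/ml and fixed after 6–7 h, and further runs treated dividing JTY2953 or BY4741, fixing them 6 h and 4.33 h later respectively. All growth used YPD at 30°C with S. cerevisiae and library drugs. After ethanol fixation and SYTOX Green staining, flow cytometry recorded 10,000 events. The G1 fraction equals the Dean-Jett-Fox G1 peak area over the G1 plus G2/M areas.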

| Compound | fraction of cells in G1 phase |
| --- | --- |
| O=C(O)c1cccnc1Nc1cccc(C(F)(F)F)c1 [Niflumic acid] (70.8657 µM) | 0.505 |
| COc1ccc(C[C@H](N)C(=O)N[C@H]2[C@@H](O)[C@H](n3cnc4c(N(C)C)ncnc43)O[C@@H]2CO)cc1 [Puromycin 2HCl] (36.7377 µM) | 0.5 |
| CCCNCC(O)COc1ccccc1C(=O)CCc1ccccc1 (centres undefined) [Propafenone] (58.5652 µM) | 0.489 |
| CN[C@@H]1[C@H](O[C@H]2[C@H](O[C@H]3[C@H](O)[C@@H](O)[C@H](N=C(N)N)[C@@H](O)[C@@H]3N=C(N)N)O[C@@H](C)[C@]2(O)C=O)O[C@@H](CO)[C@H](O)[C@H]1O [Streptomycin sulfate] (34.3888 µM) | 0.478 |
| C[C@H]1COc2c(N3CCN(C)CC3)c(F)cc3c(=O)c(C(=O)O)cn1c23 [Levofloxacin HCl] (55.344 µM) | 0.471 |
| Nc1nc(Cl)nc2c1ncn2[C@@H]1O[C@H](CO)[C@@H](O)[C@@H]1F [Clofarabine] (65.8583 µM) | 0.465 |
| N=C(N)NC(=N)N1CCOCC1 [Moroxydine HCl] (96.3092 µM) | 0.496 |
| C[C@@](Cc1ccc(O)c(O)c1)(NN)C(=O)O [Carbidopa] (88.404 µM) | 0.482 |
| c1ccc2c(CC3=NCCN3)cccc2c1 [Naphazoline HCl] (95.1108 µM) | 0.456 |
| CNCCCC12CCC(c3ccccc31)c1ccccc12 [Maprotiline HCl] (72.0947 µM) | 0.475 |
| CCOC(=O)C1=C(C)NC(C)=C(C(=O)OC)C1c1cccc([N+](=O)[O-])c1 (centres undefined) [Nitrendipine] (55.4985 µM) | 0.472 |
| CC(C(=O)O)c1ccc2c(c1)Cc1cccnc1O2 (centres undefined) [Pranoprofen] (78.3466 µM) | 0.479 |
| COc1ccc2[nH]c([S+]([O-])Cc3ncc(C)c(OC)c3C)nc2n1 (centres undefined) [Tenatoprazole] (57.7349 µM) | 0.486 |
| C=C(c1ccc(C(=O)O)cc1)c1cc2c(cc1C)C(C)(C)CCC2(C)C [Bexarotene] (57.3905 µM) | 0.546 |
| CCOC(=O)c1ncn2c1CN(C)C(=O)c1cc(F)ccc1-2 [Flumazenil] (65.9423 µM) | 0.507 |
| CO[C@H](C(=O)[C@@H](O)[C@@H](C)O)[C@@H]1Cc2cc3cc(O[C@H]4C[C@@H](O[C@H]5C[C@@H](O)[C@H](O)[C@@H](C)O5)[C@H](O)[C@@H](C)O4)c(C)c(O)c3c(O)c2C(=O)[C@H]1O[C@H]1C[C@@H](O[C@H]2C[C@@H](O[C@H]3C[C@](C)(O)[C@H](O)[C@@H](C)O3)[C@@H](O)[C@@H](C)O2)[C@H](O)[C@@H](C)O1 [Plicamycin] (18.4303 µM) | 0.513 |
| Nc1ccn([C@@H]2O[C@H](CO)[C@@H](O)[C@@H]2O)c(=O)n1 [Cytarabine] (82.2297 µM) | 0.477 |
| Cc1ccc(S(=O)(=O)NC(=O)NN2CCCCCC2)cc1 [Tolazamide] (64.2249 µM) | 0.516 |
| CC(C)NCC(O)c1ccc(O)c(O)c1 (racemic) [Isoproterenol HCl (rac)] (94.6687 µM) | 0.447 |
| CC(C(=O)O)c1ccc(-c2ccccc2)c(F)c1 (centres undefined) [Flurbiprofen] (81.8773 µM) | 0.524 |
| NC[C@H]1CC[C@H](C(=O)O)CC1 [Tranexamic acid] (127.226 µM) | 0.504 |
| C=C1/C(=C\C=C2/CCC[C@]3(C)[C@@H]([C@H](C)CCCC(C)(C)O)CC[C@@H]23)C[C@@H](O)C[C@@H]1O [Calcitriol] (48.0019 µM) | 0.565 |

| Compound | fraction of cells in G1 phase |
| --- | --- |
| CC(=O)Nc1ccc(OCC(O)CNC(C)C)cc1 (centres undefined) [Practolol] (75.0911 µM) | 0.506 |
| CCN1CCC[C@H]1CNC(=O)c1c(O)c(Cl)cc(Cl)c1OC [Raclopride l-tartrate s(-)] (57.5963 µM) | 0.521 |
| O=C(NCC1CCCCN1)c1cc(OCC(F)(F)F)ccc1OCC(F)(F)F (centres undefined) [Flecainide] (42.1585 µM) | 0.509 |
| COc1ccc(C(=O)NCc2cccnc2)cc1C(=O)NCc1cccnc1 [Picotamide] (53.1323 µM) | 0.459 |
| C[C@H]1[C@H](OC(=O)CCC(=O)O)O[C@@H]2O[C@@]3(C)CC[C@H]4[C@H](C)CC[C@@H]1[C@@]24OO3 [Artesunate] (52.025 µM) | 0.556 |
| CN(C)CCC=C1c2ccccc2CCc2ccccc21 [Amitriptyline HCl] (63.7146 µM) | 0.418 |
| O=C(NC(Cc1cc(=O)[nH]c2ccccc12)C(=O)O)c1ccc(Cl)cc1 (centres undefined) [Rebamipide] (53.9381 µM) | 0.473 |
| Cn1c(NCCN(CCO)CCCc2ccc([N+](=O)[O-])cc2)cc(=O)n(C)c1=O [Nifekalant HCl] (49.327 µM) | 0.479 |
| COc1cc2nc(N(C)CCCNC(=O)C3CCCO3)nc(N)c2cc1OC (centres undefined) [Alfuzosin] (51.3611 µM) | 0.523 |
| CCCCC(C)(O)C/C=C/[C@H]1[C@H](O)CC(=O)[C@@H]1CCCCCCC(=O)OC (mixture of isomers) [Misoprostol] (52.2814 µM) | 0.499 |
| Clc1ccc2c(c1)CCc1cccnc1C2=C1CCNCC1 [Desloratadine] (64.3439 µM) | 0.5 |
| COc1ccccc1OCC(O)CO (centres undefined) [Guaifenesin] (100.898 µM) | 0.463 |
| CCN(CC)C(=O)/C(C#N)=C/c1cc(O)c(O)c([N+](=O)[O-])c1 [Entacapone] (65.5109 µM) | 0.508 |
| CN/C(=N\c1ccc(C2=NNC(=O)CC2C)cc1)NC#N (centres undefined) [Siguazodan] (70.3425 µM) | 0.493 |
| COc1ccc2[nH]c([S+]([O-])Cc3ncc(C)c(OC)c3C)nc2c1 (centres undefined) [Omeprazole] (57.9 µM) | 0.486 |
| CN(CCOc1ccc(CC2SC(=O)NC2=O)cc1)c1ccccn1 (centres undefined) [Rosiglitazone maleate] (42.2386 µM) | 0.574 |
| CN(C)CCOC(c1ccccc1)c1ccccc1 [Diphenhydramine HCl] (78.3199 µM) | 0.446 |
| N=C(N)c1ccc(OCCCCCOc2ccc(C(=N)N)cc2)cc1 [Pentamidine] (58.7494 µM) | 0.521 |
| CC(C)NCC(O)COc1ccc(CC(N)=O)cc1 (centres undefined) [Atenolol] (75.0911 µM) | 0.454 |
| Cc1ccc(N(CC2=NCCN2)c2cccc(O)c2)cc1 [PhentolamineHCl] (62.9327 µM) | 0.505 |
| CN1C2CCCC1CC(NC(=O)c1nn(C)c3ccccc13)C2 (centres undefined) [Granisetron] (64.0168 µM) | 0.486 |
| NCCCC[C@H](N[C@@H](CCc1ccccc1)C(=O)O)C(=O)N1CCC[C@H]1C(=O)O [Lisinopril] (49.322 µM) | 0.502 |

| Compound | fraction of cells in G1 phase |
| --- | --- |
| COC(=O)C1=C(C)NC(C)=C(C(=O)OC)C1c1ccccc1[N+](=O)[O-] [Nifedipine] (57.7463 µM) | 0.551 |
| CC(C)(C)[C@]1(O)CCN2C[C@H]3c4ccccc4CCc4cccc(c43)[C@@H]2C1 [Butaclamol (+)] (55.3201 µM) | 0.535 |
| CC=CC(=O)N(CC)c1ccccc1C [Crotamiton] (98.3833 µM) | 0.503 |
| CC(C)C[C@H](NC(=O)[C@@H](Cc1c[nH]c2ccccc12)NC(=O)[C@H](Cc1ccc(O)cc1)NC(=O)[C@H](CO)NC(=O)[C@H](Cc1c[nH]c2ccccc12)NC(=O)[C@H](Cc1c[nH]cn1)NC(=O)[C@@H]1CCC(=O)N1)C(=O)N[C@@H](CCCNC(=N)N)C(=O)N1CCC[C@H]1C(=O)NCC(N)=O [Triptorelin] (15.2499 µM) | 0.468 |
| CN(C)CCN1C(=O)c2ccccc2N(C)c2ccccc21 [Dibenzepine HCl] (67.7077 µM) | 0.479 |
| O=C(CCCN1CCN(c2ccccn2)CC1)c1ccc(F)cc1 [Azaperone] (61.0864 µM) | 0.582 |
| CN1CCN2c3ccccc3Cc3ccccc3C2C1 (centres undefined) [Mianserin hcl] (75.6505 µM) | 0.471 |
| Cc1cnc(C(=O)O)c[n+]1[O-] [Acipimox] (129.764 µM) | 0.493 |
| C[C@](N)(Cc1ccc(O)c(O)c1)C(=O)O [Methyldopa] (94.6883 µM) | 0.412 |
| NC(CO)C(=O)NNCc1ccc(O)c(O)c1O (centres undefined) [Benserazide HCl] (77.7459 µM) | 0.514 |
| O=C(Nc1cccc2c(=O)cc(-c3nnn[nH]3)oc12)c1ccc(OCCCCc2ccccc2)cc1 [Pranlukast] (41.5355 µM) | 0.561 |
| CCN1CCC[C@H]1CNC(=O)c1cc(S(N)(=O)=O)ccc1OC [Sulpiride s (-)] (58.5768 µM) | 0.482 |
| C#Cc1cccc(Nc2ncnc3cc(OCCOC)c(OCCOC)cc23)c1 [Erlotinib] (50.8329 µM) | 0.527 |
| CCCc1nc(C)c2c(=O)nc(-c3cc(S(=O)(=O)N4CCN(CC)CC4)ccc3OCC)[nH]n12 [Vardenafil] (40.9322 µM) | 0.511 |
| O=C(O)c1cn(C2CC2)c2cc(N3CCNCC3)c(F)cc2c1=O [Ciprofloxacin] (60.3592 µM) | 0.461 |
| COc1cccc2c1C(=O)c1c(O)c3c(c(O)c1C2=O)C[C@@](O)(C(C)=O)C[C@@H]3O[C@H]1C[C@H](N)[C@H](O)[C@H](C)O1 [Daunorubicin HCl] (37.9123 µM) | 0.596 |
| CC(=O)SCC(Cc1ccccc1)C(=O)NCC(=O)OCc1ccccc1 (centres undefined) [Racecadotril] (51.8826 µM) | 0.509 |
| NS(=O)(=O)c1cc(C(=O)O)c(NCc2ccco2)cc1Cl [Furosemide] (60.4688 µM) | 0.459 |
| COCc1c(C(C)C)nc(C(C)C)c(/C=C/[C@@H](O)C[C@@H](O)CC(=O)O)c1-c1ccc(F)cc1 [Cerivastatin] (43.5196 µM) | 0.448 |
| O=C(O)COC(=O)Cc1ccccc1Nc1c(Cl)cccc1Cl [Aceclofenac] (56.4665 µM) | 0.489 |
